Compound activity (PubChem)
Pin1 inh: inhibitors of human Pin1; Q13526; Pin1 FP peptide displacement, HiFluor488, 10 min; Potency, µM (top dose mostly 115 µM), for inactives: at the highest dose activity, negative = inhibition, actives largely listed as inhibitors; 390,000 tested, 0.009% active; AID 504891; active = well fitted inhibition curve with a large enough effect in the polarisation, with a control signal flat, not every such curve was filed as active; inconclusive = small, poorly fitted or top-dose-only effect, or effect the other way, or a change in a side signal; inactive = no such curve, though single readings can be large or run the other way; the % refers to the polarisation; note: % is set by controls: 0 for no effect and ±100 for the full control effect
Target sequence (Q13526 whole entry, looked up): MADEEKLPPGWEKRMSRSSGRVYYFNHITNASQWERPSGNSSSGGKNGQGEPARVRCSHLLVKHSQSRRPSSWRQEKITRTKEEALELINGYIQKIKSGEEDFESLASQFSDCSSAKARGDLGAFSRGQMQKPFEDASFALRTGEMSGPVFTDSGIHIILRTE
A549 tox: A549 cytotoxicity, counter-screen for Nrf2 inhibitors. A549 ARE-Fluc cells, CellTiter-Fluor viability, 18-24 h. Potency, µM (top dose mostly 46 µM), for the others: at the highest dose activity change, negative = cytotoxicity, hits mostly inhibitors. AID 504648. 390,000 tested, 0.16% active; note: % is set by controls: 0 for no effect and ±100 for the full control effect
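Cytotoxicity counterscreen: CellTiter-Fluor fluorescence was measured in A549 ARE_Fluc cells after 18-24 h of compound exposure in a concentration series. The subsequent BugLite luminescent read reports ARE-luciferase activity.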
Nrf2 inh: blocks Nrf2 signaling; A549 ARE-Fluc reporter, luciferase luminescence, 18-24 h; Potency, µM (series often up to 46 µM), inactives show top-dose activity change, negative = inhibition, hits mostly inhibitors; 360,000 tested, 2.1% active; note: % is set by controls: 0 for no effect and ±100 for the full control effect; nearly all actives have a fitted effect of over 60% in size
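Nrf2 function is reported as luminescence of an ARE-controlled luciferase in A549 cells. Compounds were tested at several concentrations, and a CellTiter-Fluor read on the same wells flagged cytotoxicity.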
Nrf2 activator: activators of Nrf2 (ARE) signaling; AREc32 ARE-luciferase reporter (MCF7-derived line), luminescence, 24 h; Potency, µM (titrated, usually from 46.1 µM), for the others: at the highest dose activation, usual class: activators; 410,000 tested, 0.31% active; AID 624171; note: % of control where 0% means no effect; nearly all actives have a fitted effect of over 65% in size
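Luminescent ARE reporter assay in AREc32_Fluc cells: overnight plating at 37 deg C, 24 hr compound incubation, Steady-Glo added, 30 min RT before reading.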
Starred values were filed as active, the others as inactive; ? = inconclusive; . = no result shown. Only some compounds are listed: those with a hit (about 2.2% of all), similar ones and a draw of the others. Unless noted, calls come from the whole dose curve; as a rule, active = well fitted curve in the direction sought with a large enough effect; inconclusive = small, poorly fitted or top-dose-only effect, or another doubt; inactive = no such curve, though single readings can be large; an effect the other way counts as inactive or inconclusive. Potency is the fitted concentration of half-maximal effect.

SMILES	Pin1 inh	A549 tox	Nrf2 inh	Nrf2 activator
COC(=O)C1=C[C@@H](C(=O)OC)[C@@H]2C3=C(C(=O)C2(C)C)[C@H](C)n2c(=O)n(C)c(=O)n2[C@@H]3C1	-13%	0%	-6%	.
CC(C)CNC(=O)c1cccc(NC(=O)c2ccc(Cl)c([N+](=O)[O-])c2)c1	7%	?	26µM*	?
O=C(Nc1cccc(F)c1)c1ccco1	4%	-3%	9%	10µM*
O=C(O)c1cc(O)c2c(c1)[C@H]([C@H]1c3cc(C(=O)O)cc(O)c3C(=O)c3c(O[C@@H]4O[C@H](CO)[C@@H](O)[C@H](O)[C@H]4O)cccc31)c1cccc(OC3O[C@H](CO)[C@@H](O)[C@H](O)[C@H]3O)c1C2=O (stereo partly drawn)	0.71µM*	16µM*	?	-1%
Oc1ccccc1-c1nc(NC2CCCC2)c2ccccc2n1	6%	-6%	-16%	4%
Cc1cccc(NC(=O)CSc2ccc(-c3ccccn3)nn2)c1	4%	-5%	?	0%
Cc1cc2c(s1)c1cnn(Cc3c(F)c(F)c(C)c(F)c3F)c(=O)c1n2C	4%	-4%	10%	.
COC(=O)c1scc(C)c1NC(=O)c1cccc(C#N)c1	10%	11%	12%	5%
O=C(c1ccc2c(c1)N(Cc1c(F)cccc1Cl)C(=O)c1ccccc1S2)N1CCCC1	30%	?	10µM*	4%
O=C(c1cccs1)N(Cc1ccco1)c1ccc(O)cc1	-5%	3%	-17%	.
COc1cc(C(=S)N2CCC(C)CC2)ccc1O	0%	.	18µM*	0%
COc1c(/C=N/Nc2nc(N3CCCCC3)nc(N3CCCCC3)n2)cccc1[N+](=O)[O-]	-4%	-7%	?	0%
Cc1cccc(Cn2c(=O)n3nc(-c4ccccc4)nc3c3ccccc32)c1	?	-6%	15µM*	0%
O=C1c2ccccc2C(=O)c2c1cccc2N(CCO)CCO	?	?	-8%	1%
COc1ccc(C2Nc3ccccc3C(=O)N2Cc2ccccc2)cc1COc1cccc(C(F)(F)F)c1 (stereo not drawn)	1%	0%	-17%	.
Cc1cc(/C=N/n2cnnc2)c(C)n1-c1ccc(OCc2ccc(Cl)cc2)cc1	11%	-10%	9.2µM*	6%
CCOC(=O)N1CCC(n2c(SCC(=O)Nc3ccccc3OC)nc3ccccc3c2=O)CC1	10%	.	15µM*	0%
Cc1ccccc1OCC(=O)N1N=C(c2cccnc2)CC1(O)C(F)(F)F (stereo not drawn)	9%	0%	-17%	0%
COc1ccccc1NC(=O)CSc1nc(-c2ccc(C(C)(C)C)cc2)c(C#N)c(=O)[nH]1	.	1%	-1%	0%
C=CCn1c(SCC)nc2ccccc2c1=O	1%	5%	-4%	.
CC(=O)Nc1cc2nn(-c3ccccc3)nc2cc1C	-3%	-6%	?	0%
Cc1cc(C)cc(OCC(=O)Nc2nc3c(s2)CC(C(C)(C)C)CC3)c1 (stereo not drawn)	-2%	0%	?	0%
Cc1nc(C)c(-c2ccc(SCC(=O)Nc3ccc(F)cc3F)nn2)s1	-2%	-25%	21µM*	-1%
Cc1ccc(NS(=O)(=O)c2cc(C(=O)NCCSc3ccc(C)cc3)ccc2C)cc1	1%	-22%	23µM*	0%
Cc1cc(NC(=O)c2ccc(Cl)c(Cl)c2)ccc1-c1cc2ccccc2oc1=O	-4%	-1%	-18%	0%
SMILES	Pin1 inh	A549 tox	Nrf2 inh	Nrf2 activator
O=[N+]([O-])c1ccccc1CN1CCN(S(=O)(=O)c2ccccc2)CC1	0%	-5%	16µM*	0%
COCCn1c(C)cc(O)c(C(c2ccccc2)N2CCC(C)CC2)c1=O (stereo not drawn)	0%	-16%	.	0%
CCN(CC)C(=O)COC(=O)c1cc(-c2ccc(OC)cc2)nc2ccccc12	42%	-23%	23µM*	3%
COC(=O)/C=C1\S/C(=N/N=C/c2ccco2)NC1=O	-2%	-4%	?	?
CCc1c(C)c2cc3c(c(C)c2oc1=O)OCN(CCc1ccccc1F)C3	?	15%	?	12%
O=C(N/N=C/c1ccc(O)cc1O)c1ccncc1	-10%	-17%	12µM*	-1%
O=S(Cc1ccc(Br)cc1)Cc1nnc(SCc2c(F)cccc2Cl)n1-c1ccccc1 (stereo not drawn)	?	?	?	3%
Cc1cc(C)nc(OC(C(=O)O)C(OCCc2ccccc2)(c2ccccc2)c2ccccc2)n1 (stereo not drawn)	0%	-14%	13µM*	0%
COc1ccc(/C=N/NC(=O)c2ccc(CSc3nc(C)cc(C)n3)cc2)cc1O	19%	-25%	21µM*	6%
O=[N+]([O-])c1cc(Cl)ccc1Nc1nc(Nc2ccc(Cl)cc2[N+](=O)[O-])nc(N2CCOCC2)n1	3%	-14%	-10%	.
CCn1c(=O)cc(SCC(=O)Nc2cccc(SC)c2)c2ccccc21	27%	-23%	13µM*	4%
Cc1nc2ccccc2n1CCOc1ccccc1	-5%	-3%	15µM*	0%
Cc1ccccc1-n1c(=O)c2c3c(sc2n2cnnc12)CCCC3	-2%	-20%	?	0%
COc1ccc(Cc2c(-c3ccco3)nc3ccc(Br)cn23)c(C)c1	.	.	.	8.9µM*
N#CC1=C(SCC(=O)NC23CC4CC(CC(C4)C2)C3)NC(=O)C(C#N)C12CCCCC2 (stereo not drawn)	29%	?	15µM*	1%
CC(C)(C)OC(=O)Cc1nnc(C(C(=O)OCc2ccccc2)c2ccccc2)o1 (stereo not drawn)	3%	0%	13%	.
O=C1c2ccccc2C(=O)N1c1noc2ccccc12	2%	11%	?	.
O=S(=O)(c1ccc(NC(=S)N/N=C/c2c3ccccc3cc3ccccc23)cc1)N1CCOCC1	?	-7%	9.2µM*	5%
O=C(NCCC1=CCCCC1)c1ccc(F)c(S(=O)(=O)N2CCOCC2)c1	5%	-4%	3%	0%
O=C(NCCc1ccc(Cl)cc1)c1cc2c(s1)-c1ccccc1OC2	?	0%	?	-1%
CCc1ccc(NC(=O)C2=CC(c3ccc(OC)c(OC)c3)=NS(=O)(=O)N2C)cc1	18%	-20%	23µM*	0%
C1=C(CCNc2ncnc3c2[nH]c2ccccc23)CCCC1	-6%	-3%	5.2µM*	0%
Cc1ccc(C(=O)N/N=C\c2ccc(-c3ccc(Cl)c(Cl)c3)o2)cn1	17%	-17%	18µM*	-3%
Cc1ccc(S(=O)(=O)n2nccc2-c2c(-c3ccccc3)noc2C)cc1	35%	-2%	18µM*	0%
Cc1cc(Nc2cccc(C(F)(F)F)c2)nc2ccc(NC(=O)Cc3ccc(Cl)cc3)cc12	14%	?	16µM*	-1%
